Measured values: PubChem BioAssay (NCI)
This is part of a sample that, as a whole, favours compounds with a hit. Of some 83,000 tested, about 20% had one in any assay.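 In brief: 96-well plates, 48 h treatment, single concentration, percent growth endpoint.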 Active and inactive are the calls of the source. Rule for the calls: active = growth percent below 10; inactive = the rest.

How the values were obtained:
Assay in all cases: NCI-60 one-dose screen, 48 h (100 = growth as untreated, 0 = no growth, -100 = all killed)
Conditions in all cases: 10 µM unless noted
SK-MEL-2 melanoma = tested on: SK-MEL-2 melanoma
EKVX NSCLC = tested on: EKVX NSCLC
SN12C renal = tested on: SN12C renal
TK-10 renal = tested on: TK-10 renal
ACHN renal = tested on: ACHN renal
CAKI-1 renal = tested on: CAKI-1 renal
A498 renal = tested on: A498 renal
CCRF-CEM leukemia = tested on: CCRF-CEM leukemia
MOLT-4 leukemia = tested on: MOLT-4 leukemia
SR leukemia = tested on: SR leukemia
RPMI-8226 leukemia = tested on: RPMI-8226 leukemia
OVCAR-8 ovarian = tested on: OVCAR-8 ovarian
OVCAR-5 ovarian = tested on: OVCAR-5 ovarian
OVCAR-4 ovarian = tested on: OVCAR-4 ovarian
SK-OV-3 ovarian = tested on: SK-OV-3 ovarian
IGROV1 ovarian = tested on: IGROV1 ovarian
OVCAR-3 ovarian = tested on: OVCAR-3 ovarian
HS 578T breast = tested on: HS 578T breast
NCI/ADR-RES ovarian = tested on: NCI/ADR-RES ovarian
UO-31 renal = tested on: UO-31 renal

Measured: growth

O=C1/C(=C/c2cccs2)SC(=S)N1CCCN1CCOCC1
inactive: SK-MEL-2 melanoma 101% | EKVX NSCLC 94.8% | SN12C renal 83.3% | TK-10 renal 122% | ACHN renal 95.3% | CAKI-1 renal 91.5% | A498 renal 72.2% | CCRF-CEM leukemia 87.5% | MOLT-4 leukemia 101% | SR leukemia 92.5% | RPMI-8226 leukemia 97.9% | OVCAR-8 ovarian 96% | OVCAR-5 ovarian 105% | OVCAR-4 ovarian 89.1% | SK-OV-3 ovarian 99.4% | IGROV1 ovarian 97% | OVCAR-3 ovarian 113% | HS 578T breast 98.7% | NCI/ADR-RES ovarian 92.7%

N#Cc1c(N)nnn1Cc1cc(=O)oc2c1ccc1ccccc12
inactive: SK-MEL-2 melanoma 94.6% | EKVX NSCLC 76.1% | SN12C renal 94.2% | UO-31 renal 72.8% | TK-10 renal 115% | ACHN renal 97.6% | A498 renal 89.7% | CCRF-CEM leukemia 90.9% | SR leukemia 105% | RPMI-8226 leukemia 97.8% | OVCAR-8 ovarian 96.8% | OVCAR-5 ovarian 108% | OVCAR-4 ovarian 108% | SK-OV-3 ovarian 86% | IGROV1 ovarian 101% | OVCAR-3 ovarian 103% | HS 578T breast 101% | NCI/ADR-RES ovarian 99.4%

C/C(=N\NC(=O)c1ccccc1O)c1cccc(/C(C)=N/NC(=O)c2ccccc2O)n1
inactive: SK-MEL-2 melanoma 95.2% | EKVX NSCLC 30% | SN12C renal 55% | UO-31 renal 38.6% | TK-10 renal 41% | ACHN renal 39.7% | A498 renal 71.9% | CCRF-CEM leukemia 21.8% | SR leukemia 16.6% | RPMI-8226 leukemia 41.4% | OVCAR-8 ovarian 32.3% | OVCAR-5 ovarian 78.9% | OVCAR-4 ovarian 35.4% | SK-OV-3 ovarian 45.6% | IGROV1 ovarian 61.8% | HS 578T breast 69.3% | NCI/ADR-RES ovarian 59.1%

O=C(Cn1c(=O)sc2ccccc21)NNS(=O)(=O)c1ccccc1[N+](=O)[O-]
inactive: SK-MEL-2 melanoma 103% | EKVX NSCLC 98.5% | SN12C renal 109% | TK-10 renal 104% | ACHN renal 101% | CAKI-1 renal 85.2% | A498 renal 110% | CCRF-CEM leukemia 102% | MOLT-4 leukemia 101% | RPMI-8226 leukemia 98.4% | OVCAR-8 ovarian 99.4% | OVCAR-5 ovarian 100% | OVCAR-4 ovarian 117% | SK-OV-3 ovarian 103% | IGROV1 ovarian 102% | OVCAR-3 ovarian 99.3% | HS 578T breast 103% | NCI/ADR-RES ovarian 103%

O=C1NC(=O)c2c1c1c3ccccc3ccc1c1[nH]c3ccc(Br)cc3c21
active: SN12C renal 9.28% | ACHN renal 1.55% | A498 renal -10.7% | MOLT-4 leukemia 9.35% | RPMI-8226 leukemia -19.9% | OVCAR-3 ovarian 8.73% | NCI/ADR-RES ovarian 3.52%
inactive: SK-MEL-2 melanoma 35.4% | EKVX NSCLC 18% | TK-10 renal 36.8% | CAKI-1 renal 15.8% | CCRF-CEM leukemia 10.8% | SR leukemia 11.4% | OVCAR-8 ovarian 14.7% | OVCAR-5 ovarian 29.7% | SK-OV-3 ovarian 31% | IGROV1 ovarian 14.4% | HS 578T breast 78.4%

O=C(Cn1c(-c2ccc([N+](=O)[O-])cc2)nc2ccccc21)NNC(=O)c1cccnc1
inactive: SK-MEL-2 melanoma 103% | EKVX NSCLC 73.2% | SN12C renal 78.9% | TK-10 renal 126% | ACHN renal 84.4% | CAKI-1 renal 71.2% | A498 renal 65.1% | CCRF-CEM leukemia 75.6% | MOLT-4 leukemia 79.3% | SR leukemia 75.9% | RPMI-8226 leukemia 77.6% | OVCAR-8 ovarian 85.1% | OVCAR-5 ovarian 101% | OVCAR-4 ovarian 96.5% | SK-OV-3 ovarian 102% | IGROV1 ovarian 63.3% | OVCAR-3 ovarian 97.3% | HS 578T breast 101% | NCI/ADR-RES ovarian 87.9%

Cc1nc2sc(C(=O)Nc3cccc(Cl)c3C)c(N)c2cc1C(=O)c1ccccc1
active: A498 renal -7.4% | CCRF-CEM leukemia 8.23% | RPMI-8226 leukemia 6.33% | OVCAR-8 ovarian 9.81% | SK-OV-3 ovarian 3.83% | OVCAR-3 ovarian -19.1% | NCI/ADR-RES ovarian 4.5%
inactive: SK-MEL-2 melanoma 49.7% | EKVX NSCLC 40.5% | SN12C renal 29.3% | TK-10 renal 47.1% | ACHN renal 33.7% | CAKI-1 renal 33.1% | MOLT-4 leukemia 16.4% | SR leukemia 19.8% | OVCAR-5 ovarian 31.1% | OVCAR-4 ovarian 63.3% | IGROV1 ovarian 28.6% | HS 578T breast 12.2%

CC(=O)OC[C@]12CCC(C)(C)C[C@H]1[C@@]1(O)[C@H](O)C[C@@H]3[C@@]4(C)CCCNC(C)(C)[C@@H]4CC[C@@]3(C)[C@]1(C)CC2
inactive: SK-MEL-2 melanoma 112% | EKVX NSCLC 101% | SN12C renal 99.5% | TK-10 renal 103% | ACHN renal 109% | CAKI-1 renal 106% | A498 renal 86.5% | CCRF-CEM leukemia 102% | MOLT-4 leukemia 104% | SR leukemia 99.3% | RPMI-8226 leukemia 107% | OVCAR-8 ovarian 111% | OVCAR-5 ovarian 102% | OVCAR-4 ovarian 120% | SK-OV-3 ovarian 111% | IGROV1 ovarian 107% | HS 578T breast 110% | NCI/ADR-RES ovarian 113%

CCn1cc(C(=O)N/N=C/c2cccs2)c(=O)c2cc(F)c(N3CCNC(C)C3)c(F)c21 (centres undefined)
active: SR leukemia -4.21% | RPMI-8226 leukemia -36.6%
inactive: SK-MEL-2 melanoma 103% | EKVX NSCLC 34.1% | SN12C renal 70% | TK-10 renal 83.9% | ACHN renal 87.2% | CAKI-1 renal 46.5% | A498 renal 104% | CCRF-CEM leukemia 67.2% | MOLT-4 leukemia 75.1% | OVCAR-8 ovarian 43.8% | OVCAR-5 ovarian 67.2% | OVCAR-4 ovarian 76.2% | SK-OV-3 ovarian 90.3% | IGROV1 ovarian 67% | OVCAR-3 ovarian 68.7% | HS 578T breast 86% | NCI/ADR-RES ovarian 67.9%

COc1ccccc1NC(=O)Cn1cc(CN2CCN(c3ccnc4cc(Cl)ccc34)CC2)nn1
inactive: SK-MEL-2 melanoma 112% | EKVX NSCLC 92.5% | SN12C renal 98% | TK-10 renal 102% | ACHN renal 95.3% | CAKI-1 renal 80.2% | A498 renal 94.8% | SR leukemia 92.1% | RPMI-8226 leukemia 50.9% | OVCAR-8 ovarian 93.4% | OVCAR-5 ovarian 82.9% | SK-OV-3 ovarian 86.6% | IGROV1 ovarian 90.6% | OVCAR-3 ovarian 101% | HS 578T breast 88.5% | NCI/ADR-RES ovarian 91.5%
active: CCRF-CEM leukemia -34.8%

COc1ccc(C(c2cc(OC)c(OC)c(OC)c2)N2CCN(c3ccccc3)CC2)cc1 (centres undefined)
inactive: SK-MEL-2 melanoma 69.3% | EKVX NSCLC 99.6% | SN12C renal 101% | TK-10 renal 106% | ACHN renal 98% | CAKI-1 renal 86.4% | A498 renal 89.2% | CCRF-CEM leukemia 82.6% | MOLT-4 leukemia 72.8% | SR leukemia 33.2% | RPMI-8226 leukemia 89.3% | OVCAR-8 ovarian 99.1% | OVCAR-5 ovarian 102% | OVCAR-4 ovarian 89.9% | SK-OV-3 ovarian 78.5% | IGROV1 ovarian 72.7% | OVCAR-3 ovarian 90.1% | HS 578T breast 101% | NCI/ADR-RES ovarian 85.9%

COCCn1cc(-c2nc(-c3cc4cccnc4n3CCOC)cs2)c2cc(OC)ccc21
active: OVCAR-3 ovarian 4.62%
inactive: SK-MEL-2 melanoma 71.6% | EKVX NSCLC 26% | SN12C renal 78.8% | TK-10 renal 14% | ACHN renal 68.3% | CAKI-1 renal 70.4% | A498 renal 66.8% | CCRF-CEM leukemia 35.2% | MOLT-4 leukemia 58.4% | SR leukemia 36.3% | RPMI-8226 leukemia 60.3% | OVCAR-8 ovarian 61.1% | OVCAR-5 ovarian 23.6% | OVCAR-4 ovarian 20% | SK-OV-3 ovarian 73.4% | IGROV1 ovarian 30.8% | HS 578T breast 58% | NCI/ADR-RES ovarian 58.3%

COCCNC(=O)c1ccc(-c2nc3ccc4[nH]ncc4c3c3c2CCCC3)cc1
active: CAKI-1 renal -4.05% | A498 renal -9.26% | SR leukemia 5.46% | SK-OV-3 ovarian 6.55% | HS 578T breast -6.17%
inactive: SK-MEL-2 melanoma 40.2% | EKVX NSCLC 45.7% | SN12C renal 33% | TK-10 renal 38.9% | ACHN renal 14.9% | CCRF-CEM leukemia 18.1% | MOLT-4 leukemia 17.8% | RPMI-8226 leukemia 29.6% | OVCAR-8 ovarian 46% | OVCAR-5 ovarian 67.8% | OVCAR-4 ovarian 61.9% | IGROV1 ovarian 15.8% | OVCAR-3 ovarian 56% | NCI/ADR-RES ovarian 63.9%

O=C(CCc1nnc(Cn2cnc3nc[nH]c3c2=O)o1)c1nc2ncccc2[nH]1
inactive: SK-MEL-2 melanoma 103% | EKVX NSCLC 102% | SN12C renal 95.1% | TK-10 renal 96.9% | ACHN renal 105% | CAKI-1 renal 92.2% | A498 renal 94.8% | CCRF-CEM leukemia 90.5% | MOLT-4 leukemia 103% | RPMI-8226 leukemia 99.6% | OVCAR-8 ovarian 100% | OVCAR-5 ovarian 100% | OVCAR-4 ovarian 99.4% | SK-OV-3 ovarian 107% | IGROV1 ovarian 102% | HS 578T breast 93.2% | NCI/ADR-RES ovarian 100%

O=S(=O)(Nc1ccccc1)c1ccc(C2CC3(Cl)C(Cl)=C(Cl)C2(Cl)C3(Cl)Cl)cc1 (centres undefined)
active: SN12C renal -18.5%
inactive: SK-MEL-2 melanoma 74.1% | EKVX NSCLC 36.3% | UO-31 renal 26.7% | TK-10 renal 66.2% | ACHN renal 40% | A498 renal 62.4% | CCRF-CEM leukemia 47.6% | MOLT-4 leukemia 30% | RPMI-8226 leukemia 13.8% | OVCAR-8 ovarian 55.6% | OVCAR-5 ovarian 60.1% | OVCAR-4 ovarian 44% | SK-OV-3 ovarian 76% | IGROV1 ovarian 54.8% | OVCAR-3 ovarian 26% | HS 578T breast 54.8% | NCI/ADR-RES ovarian 24.1%
